D2 ag-1 – human D2 receptor agonism in beta-arrestin assay; activation, % (test concentration not listed); 360,000 compounds, 0.084% hits; AID 624465; DiscoveRx PathHunter D2 beta-arrestin, luminescence, 90 min; 100% = 57 uM dopamine signal; P14416; in the data active = activation above about 40%; inconclusive = between about 15% and that limit
Target sequence (P14416 whole entry, looked up): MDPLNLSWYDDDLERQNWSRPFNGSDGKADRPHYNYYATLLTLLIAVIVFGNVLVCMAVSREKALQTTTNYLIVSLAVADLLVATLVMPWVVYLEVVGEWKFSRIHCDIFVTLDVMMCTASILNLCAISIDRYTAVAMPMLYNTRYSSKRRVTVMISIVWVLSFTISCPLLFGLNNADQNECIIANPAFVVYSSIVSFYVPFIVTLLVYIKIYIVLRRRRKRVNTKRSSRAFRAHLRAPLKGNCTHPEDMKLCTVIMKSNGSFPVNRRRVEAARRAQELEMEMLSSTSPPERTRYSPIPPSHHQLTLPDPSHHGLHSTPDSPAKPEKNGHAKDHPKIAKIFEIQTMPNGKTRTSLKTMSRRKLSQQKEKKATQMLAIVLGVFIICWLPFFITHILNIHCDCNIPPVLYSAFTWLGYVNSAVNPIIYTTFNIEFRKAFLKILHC
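Agonist mode: compounds alone added to overnight-plated D2 PathHunter cells for 90 min at 37 C, with 57 uM final dopamine (EC100) defining full response. Beta-arrestin recruitment detected by chemiluminescent reagent, read after 1 h at ambient temperature.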
D2 antag – D2 dopamine receptor (human) antagonism | P14416 | HEK293 TREx D2 cells, calcium flux, dopamine EC80 | inhibition, % at 10 µM | 340,000 compounds, 2% hits; in the data active = inhibition above about 30%; inactive = below that, where a call was filed
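Inhibition of EC80 dopamine-driven calcium flux, recorded kinetically, defines activity here; cells are a tetracycline-induced HEK293 T-REx line expressing force-coupled D2.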
D2 ag-2 – activates the human D2 dopamine receptor | P14416 | HEK293 T-REx D2 cells, calcium flux agonist mode | activation, % at 2 µM | 340,000 compounds, 0.53% hits | AID 485358;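 active = activation over 3 SD above normal in the single-dose calcium agonist read, cut at about 30% in these data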
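HEK293 Trex D2 cells, tetracycline-induced, o/n 30 C 5% CO2; no-wash Ca dye, RT 30–90 min; 10-cycle baseline, 23 nl cpd added, kinetic Ca read 180 s; agonist hits = positive Ca response.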
D2 PAM-1 – D2 dopamine receptor (human) potentiation; P14416; HEK293 T-REx D2, calcium flux, EC20 dopamine potentiation; potentiation, % at 10 µM; 340,000 compounds, 0.34% hits; AID 485347;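 active = potentiation over 3 SD above the plate norm, cut at about 30% in these data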
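Using a no-wash calcium dye in inducible, force-coupled HEK293 Trex cells expressing D2, we tracked fluorescence each second for 180 s after compound, then for 180 s after EC20 dopamine to detect augmented signalling.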
D2 PAM-2 – positive allosteric modulators of human D2 dopamine receptor; DiscoveRx D2 beta-arrestin cells, luminescence, 90 min; 100% = 57 uM dopamine signal; AID 624464; P14416; potentiation, % (no concentration beside the values); 360,000 compounds, 0.23% hits; in the data active = potentiation above about 50%; inconclusive = mostly about 30% to 49%
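PathHunter D2 cells, attached overnight at 37 deg C, received compound in DMSO plus dopamine at EC20 (50 nM final) for 90 min at 37 deg C. Beta-arrestin recruitment was read as luminescence after 1 h with detection reagent at ambient temperature.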
Numbers stand for hits; n = inactive; u = inconclusive; x = no result given; ! = not active in a repeat. Hits are enriched below; roughly 2.4% of the tested compounds scored in any of these assays.

SMILES	D2 ag-1	D2 antag	D2 ag-2	D2 PAM-1	D2 PAM-2
COc1ccc(SC[C@H](Cc2ccccc2)N2CC[C@@H](O)CCC2=O)cc1	n	n	n	n	n
O=C(COc1coc(CN2CCN(c3ccccc3F)CC2)cc1=O)Nc1ccccc1	n	x	x	x	n
CCOCCc1nn2c(=O)cc(COC(=O)CNC(=O)c3ccc(F)cc3)nc2s1	x	x	n	n	x
O=C(OCc1ccccc1Cl)c1ccc(-c2nnn(Cc3ccccc3)n2)cc1	x	x	n	n	x
CCOc1ccc(C(=O)Nc2ccc3nc(SCC(=O)N(C)c4ccccc4)sc3c2)cc1	x	x	n	n	x
O=C(NCC1CCCN(Cc2ccccc2F)C1)c1cccc(C(F)(F)F)c1 (stereo not given)	n	31.5	n	n	n
Cc1ccc2nc(N3CCN(C(=O)C4COc5ccccc5O4)CC3)sc2c1 (stereo not given)	x	x	n	n	x
COc1ccc(/C=N/NC(=O)c2ccc(Br)cc2)c(OC)c1	n	33.1	n	n	n
Cc1cc(Nc2cccc([N+](=O)[O-])c2)n2c(nc3ccccc32)c1C#N	n	34.9	n	n	n
O=C(O)CCCCCNS(=O)(=O)c1cccc2c1C(=O)c1ccccc1C2=O	n	n	n	n	76
CCCc1cc(C(=O)Cc2ccccn2)c(O)cc1O	n	36.6	n	n	n
Cc1ccccc1OCCn1c(CCNC(=O)C2CCCCC2)nc2ccccc21	x	x	n	n	x
COc1cccc(CNC(=O)c2cc(C)nc3c2c(C)nn3-c2ccc(C)cc2)c1	x	x	x	n	x
CCOc1ccc(N2CC(C(=O)NCc3ccc4c(c3)OCO4)CC2=O)cc1 (stereo not given)	n	36	n	n	n
Cc1ccc(CN2CCN(CC3CC4C=CC3C4)CC2)cc1 (stereo not given)	n	65	n	n	n
CN(C(=O)c1ccc(Br)o1)C1CCS(=O)(=O)C1 (stereo not given)	n	37	n	n	n
COc1ccc(-c2noc(CCC(=O)Nc3cccnc3)n2)cc1	n	n	n	n	n
Cc1nc2sccn2c(=O)c1S(=O)(=O)N1CCN(c2ccc(F)cc2)CC1	n	n	n	n	n
COc1ccc(CN2CCN(C(c3ccc(F)cc3)c3ccc(F)cc3)CC2)c(OC)c1OC	n	x	x	x	n
CCc1ccc(C(=O)c2cn(CC(=O)Nc3cc(C)ccc3C)c3nc(C)ccc3c2=O)cc1	x	x	n	n	x
C(=N\N1CCOCC1)/c1nc(-c2ccccc2)n2ccccc12	n	43.4	n	n	n
c1ccc2c(CC3=NCCN3)cccc2c1	n	n	n	n	n
COc1ccccc1N1CCN(C2CCCN(C(=O)c3csc(C)n3)C2)CC1 (stereo not given)	n	n	n	n	n
O=C(NC1CC1)c1cc2c(s1)-c1ccccc1OC2	n	34	n	n	n
COCCCNC(=O)Cn1ncc2ccsc2c1=O	n	30	n	n	n
SMILES	D2 ag-1	D2 antag	D2 ag-2	D2 PAM-1	D2 PAM-2
O=C(COc1ccc2ccccc2c1)NNC(=O)c1ccccc1	n	48	n	n	n
CN(C)c1ncc(C(=O)NCc2ccccc2Cl)cn1	x	x	n	n	x
CCCCn1c(N)c(N(Cc2ccccc2OC)C(=O)c2ccc([N+](=O)[O-])s2)c(=O)[nH]c1=O	u	n	n	n	50.3
COC(=O)Nc1nnc(/C=C/c2ccc(OC)cc2)s1	n	31	n	n	n
COC(=O)C(Cc1c[nH]c2ccccc12)NC(=O)COc1cccc(C)c1 (stereo not given)	x	x	n	n	x
CCc1ccc(CNC(=O)CN2C(=O)c3cccnc3Oc3ccc(C)cc32)cc1	x	x	n	n	x
Oc1ccc(C2CNCCc3c2cc(O)c(O)c3Cl)cc1 (stereo not given)	u	n	n	n	58!
OCC1(CCc2ccccc2)CCCN(C/C=C/c2ccccc2)C1 (stereo not given)	n	44.8	n	n	n
O=C(c1cc2ccccc2o1)N1CCOCC1	n	n	n	n	n
CN1CCN(C(=S)c2ccc(-c3cccc([N+](=O)[O-])c3)o2)CC1	n	n	n	n	n
N=c1n(CCO)c2ccccc2n1Cc1ccccc1F	x	x	n	n	x
CCSc1nnc(NC(=O)c2csc3c2CCC(C)C3)s1 (stereo not given)	n	x	x	x	n
Cc1c(C)c2c(OCC(=O)NCC(=O)NCC(=O)O)cc3c(c2oc1=O)CCC(C)(C)O3	n	n	n	30.2	n
COc1ccc(OC)c(NC(=O)c2ccc3c(c2)c(C)c(C)n3Cc2ccc(F)cc2)c1	x	x	x	n	x
O=C(COC(=O)c1nsc(Cl)c1Cl)NC1CCCCC1	n	n	n	n	n
CC1CCCN(Cc2c(O)ccc3c4c(c(=O)oc23)CCCC4)C1 (stereo not given)	n	36	n	n	n
CCOC(=O)CN1C(=O)C(Sc2n[nH]c(-c3ccc(C)cc3)n2)CCc2ccccc21 (stereo not given)	n	60.8	n	n	n
Cn1c(SCC(=O)NCCNC(=O)CSc2nnc(C(F)(F)F)n2C)nnc1C(F)(F)F	n	33	n	n	n
CCN1CCN(CCOc2cccc(Cl)c2Cl)CC1	n	n	n	n	n
CN1C(=O)C2(C(C#N)=C(N)N(c3cc(Cl)cc(Cl)c3)C3=C2C(=O)CC(C)(C)C3)c2ccccc21 (stereo not given)	n	33	n	n	n
COc1ccccc1-c1ccc(SCC(=O)NCCc2ccccc2)nn1	n	48.4	n	n	n
COc1cc(C)nc(SCC(N)=O)n1	n	32.5	n	x	n
Cc1ccc(Cl)cc1N1CCN(S(=O)(=O)c2c(C(=O)N3CCOCC3)c(C)n(C)c2C)CC1	n	38	n	n	n
COc1ccc(Cl)c(NC(=O)NCCN2CCN(c3ccccc3)CC2)c1	n	n	n	n	n
Cc1ccc(NC2=C(CC(=O)O)C(c3ccc(F)cc3)N(c3ccc(C)cc3)C2=O)cc1 (stereo not given)	x	x	n	n	x
SMILES	D2 ag-1	D2 antag	D2 ag-2	D2 PAM-1	D2 PAM-2
COC(=O)c1ccc(NC(=S)Nc2ccc(O)cc2)cc1	n	n	n	n	n
COc1ccc(OC)c(NC(=O)CN2C(=O)CSc3ccc(S(=O)(=O)N4CCCC4)cc32)c1	n	n	n	33	n
Nc1ccccc1NC1=CC(=O)CC(c2ccco2)C1 (stereo not given)	n	30.9	n	n	n
CC(=O)c1c(C)oc2c1cc(O)c1ccccc12	n	n	n	n	n
Cc1cccc(NS(=O)(=O)c2ccccc2)n1	n	31	n	n	n
CN(C/C=C/c1ccccc1[N+](=O)[O-])Cc1ccccc1	n	56.7	n	n	n
COc1ccc(Cn2c3nc4ccccc4nc3c3c(=O)n(Cc4ccco4)c(C)nc32)cc1	x	33	n	n	x
CCc1ccccc1NC(=O)c1ccc(F)c(S(=O)(=O)N2CCN(c3ccccc3OC)CC2)c1	x	x	n	n	x
CC(C)Oc1ccc(CNC(=O)c2cnc3sc(N4CCCCC4)nn3c2=O)cc1	x	x	n	n	x

Assay outcomes: PubChem, National Center for Advancing Translational Sciences (NCATS)
